High-throughput results (PubChem)
RGS12 GoLoco inh – RGS12 GoLoco-Gai1 interaction inhibition; P63096; Gai1:RGS12 GoLoco peptide FP, rhodamine, 10 min; Potency, µM (top dose mostly 61.6 µM), for the others: at the top dose activity, negative = inhibition, actives largely listed as inhibitors; hit rate 0.44% among 230,000; active means well fitted inhibition curve with a large enough effect, not every such curve was filed as active; inactive means no such curve, though single readings can be large or run the other way; further: nearly all actives have a fitted effect of over 30% in size
Tau ThT inhib – tau fibrillization inhibition (ThT binding). recombinant tau K18 P301L, heparin-induced fibrillization, ThT fluorescence. Potency, µM (doses to about 57.4 µM), without a hit: at the highest dose activity, negative = inhibition, most hits filed as inhibitors. hit rate 2.1% among 270,000; further: nearly all actives have a fitted effect of over 55% in size
Target sequence (P10636 561-689 P618L limits assumed): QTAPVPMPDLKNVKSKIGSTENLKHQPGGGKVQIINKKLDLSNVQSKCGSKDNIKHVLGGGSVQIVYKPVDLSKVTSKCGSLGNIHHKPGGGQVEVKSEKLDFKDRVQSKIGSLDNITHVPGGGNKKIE
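Aggregation was driven by heparin (20 uM final) acting on recombinant tau […] bearing P301L in 100 mM sodium acetate pH 7; fibrils were detected with Thioflavin T.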
TexasRed fluor – Texas Red fluorescence interference in TRb-SRC2 counter-screen | TRb/SRC2 Texas Red total fluorescence interference | Potency, µM (doses to about 106 µM), for inactives: at the highest dose fluorescence change, negative = quenching | hit rate 0.29% among 280,000 | AID 1479; active means well fitted curve in either direction with a large enough effect; inconclusive means small, poorly fitted or top-dose-only effect
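Human TRb ligand-binding domain at 0.6 uM with 20 nM Texas Red SRC2 peptide in Tris buffer containing 1 uM T3 and 5% DMSO, incubated with compound 5 h at ambient temperature. Total fluorescence (555/632 nm) calculated as parallel + 2 × perpendicular.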
Tau fibril FP – inhibitors of human tau fibril formation; P10636; K18 P301L tau heparin fibrillization, Alexa594 FP, 6 h; Potency, µM (doses to about 57.7 µM), for the others: top-dose activity, negative = inhibition, hits mostly inhibitors; hit rate 0.39% among 280,000; further: nearly all actives have a fitted effect of over 55% in size
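Compound effects on tau fibrillization are measured by Alexa 594 fluorescence polarization (ex 555, em 632 nm). K18 P301L tau is used at 15 uM with 0.24 uM labeled tracer, and 20 uM heparin induces aggregation over 6 hr at 37 C.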
TRb SRC2 PPI – TRbeta-SRC2 interaction inhibition; P10828; hit rate 0.065% among 280,000; Potency, µM (series often up to 106 µM), for inactives: at the top dose activity change, negative = inhibition, actives largely listed as inhibitors; TRbeta-SRC2 peptide binding, fluorescence polarization; receptor liganded with 1 µM T3;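 further: plate controls were bound peptide for no effect and peptide without receptor for full effect; nearly all actives have a fitted effect of over 50% in size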
Target sequence (P10828 whole entry, looked up): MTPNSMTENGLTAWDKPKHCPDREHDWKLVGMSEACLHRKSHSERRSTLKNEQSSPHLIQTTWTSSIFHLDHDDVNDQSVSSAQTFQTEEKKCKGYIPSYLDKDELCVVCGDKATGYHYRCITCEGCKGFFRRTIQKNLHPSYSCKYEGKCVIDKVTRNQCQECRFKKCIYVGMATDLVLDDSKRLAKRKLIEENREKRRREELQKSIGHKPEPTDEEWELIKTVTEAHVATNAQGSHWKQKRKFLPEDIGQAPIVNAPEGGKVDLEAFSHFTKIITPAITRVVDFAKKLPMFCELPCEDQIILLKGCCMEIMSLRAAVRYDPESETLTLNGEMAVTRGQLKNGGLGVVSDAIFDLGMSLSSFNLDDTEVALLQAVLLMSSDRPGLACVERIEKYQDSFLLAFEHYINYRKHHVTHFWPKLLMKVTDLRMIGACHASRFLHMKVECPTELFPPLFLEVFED
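Read-out is fluorescence polarization (555 nm excitation, 632 nm emission) of a Texas Red SRC2 coactivator peptide; loss of signal reflects blocked binding to human TRb ligand-binding domain in the presence of 1 uM T3.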
Tau fluor cs – counter-screen for tau fibril formation inhibitors; hit rate 0.93% among 280,000; Potency, µM (series often up to 57.7 µM), for inactives: at the top dose activity change, negative = decrease; tau K18 P301L Alexa594 fluorescence, heparin fibrillization; further: nearly all actives have a fitted effect of over 55% in size
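Human tau K18 P301L (15 uM unlabeled, 0.24 uM Alexa 594-labeled) in 100 mM sodium acetate pH 7 with 20 uM heparin, 6 hr at 37 C. ThT 30 uM added, 1 hr ambient; Alexa 594 FP and total fluorescence read at 555/632 nm.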
An asterisk follows results filed as active; [ ] = remark or other dose. A selection: hits, their analogues and other compounds. The true share with any hit is near 3.2%. Unless noted, the call rests on the fitted dose curve; in most records, active means well fitted curve in the direction sought with a large enough effect; inconclusive means small, poorly fitted or top-dose-only effect, or another doubt; inactive means no such curve, though single readings can be large; an effect the other way counts as inactive or inconclusive. Unless noted, on the % scale 0 is the no-effect control and ±100 the full control effect; potency means the concentration at half of the fitted maximal effect.

How did Cc1ccc(NC(=S)N/N=C/c2c(C)[nH]c3ccccc23)cc1 do in these assays?
RGS12 GoLoco inh: 1%; Tau ThT inhib: inconclusive; TexasRed fluor: -2%; Tau fibril FP: 9%; TRb SRC2 PPI: 4%; Tau fluor cs: 14µM*[quencher]

How did CC1=C(C)/C(=N/OC(=O)c2cccc([N+](=O)[O-])c2)C=CC1=O do in these assays?
RGS12 GoLoco inh: -5%; Tau ThT inhib: inconclusive; TexasRed fluor: -9%; Tau fibril FP: -8%; TRb SRC2 PPI: 2%; Tau fluor cs: -18%

How did Cc1cccc(C(=O)Nc2nnc(SCC(=O)Nc3ccc4c(c3)oc3ccccc34)s2)c1 do in these assays?
RGS12 GoLoco inh: 7.9µM*; Tau ThT inhib: inconclusive; TexasRed fluor: 0%; Tau fibril FP: 2%; TRb SRC2 PPI: 3%; Tau fluor cs: -21%

What do the screens show for `O=C1/C(=C\c2ccco2)SC(=S)N1C1CCS(=O)(=O)C1` (stereo unspecified)?
RGS12 GoLoco inh: 24%; Tau ThT inhib: 25µM*; TexasRed fluor: -9%; Tau fibril FP: inconclusive; TRb SRC2 PPI: 10%; Tau fluor cs: inconclusive

Results for COc1cccc(-c2coc3ccc(Br)cc3c2=O)c1 ?
RGS12 GoLoco inh: 2%; Tau ThT inhib: inconclusive; TexasRed fluor: -2%; Tau fibril FP: 7%; TRb SRC2 PPI: 2%; Tau fluor cs: -4%

Results for Cc1ccc(-c2cc3ncc(C(=O)c4cc(Cl)c(C)cc4O)cn3n2)cc1 ?
Tau ThT inhib: -14%; TexasRed fluor: -1%; Tau fibril FP: inconclusive; TRb SRC2 PPI: -4%; Tau fluor cs: -15%

Results for COc1ccc(-c2csc(Nc3ncccc3C)n2)cc1OC ?
RGS12 GoLoco inh: -11%; Tau ThT inhib: 10µM*; TexasRed fluor: -8%; Tau fibril FP: 12%; TRb SRC2 PPI: -1%; Tau fluor cs: inconclusive

Results for CC[C@H](C)[C@H](NC(=O)CNC(=O)[C@H](CCCNC(=N)N)NC(=O)[C@H](CO)NC(=O)[C@H](C)NC(=O)[C@H](Cc1ccc(O)cc1)NC(=O)[C@H](Cc1c[nH]c2ccccc12)NC(=O)[C@H](C)NC(=O)[C@@H]1CCCN1C(=O)[C@H](CC(N)=O)NC(=O)[C@@H](NC(=O)[C@H](CC(=O)O)NC(=O)[C@@H]1CCCN1C(=O)[C@@H](N)[C@@H](C)O)[C@@H](C)CC)C(=O)N[C@@H](CCCNC(=N)N)C(=O)N1CCC[C@H]1C(=O)N[C@H](C(=O)NCC(=O)N[C@@H](CCCNC(=N)N)C(=O)N[C@@H](Cc1ccccc1)C(N)=O)C(C)C ?
TexasRed fluor: -6%; TRb SRC2 PPI: -2%

Results for CC12CCC=CC1C(c1ccc(F)c(/C=C/c3ccccc3)c1)N(Cc1ccccc1)C2=O (stereo unspecified) ?
TexasRed fluor: 1%; TRb SRC2 PPI: -10%

How did O=C(NNC(=O)c1cc2cc(Br)ccc2oc1=O)c1ccc(O)cc1O do in these assays?
RGS12 GoLoco inh: 35%; Tau ThT inhib: 8.9µM*; TexasRed fluor: -16%; Tau fibril FP: 3%; TRb SRC2 PPI: 0%; Tau fluor cs: inconclusive

What do the screens show for `Cc1nnsc1C(=O)N/N=C/c1ccc2ccccc2c1O`?
Tau ThT inhib: 3.2µM*; TexasRed fluor: -1%; Tau fibril FP: inconclusive; TRb SRC2 PPI: 1%; Tau fluor cs: -20%

How did Brc1ccc(-c2csc(Nc3nc(-c4ccc(Br)cc4)cs3)n2)cc1 do in these assays?
RGS12 GoLoco inh: 3%; Tau ThT inhib: inconclusive; TexasRed fluor: -1%; Tau fibril FP: 2%; TRb SRC2 PPI: -7%; Tau fluor cs: 8.9µM*[quencher]

Results for Cc1ccc(S(=O)(=O)c2nnn3c2nc(Nc2ccc(C(C)C)cc2)c2sccc23)cc1C ?
Tau ThT inhib: 16%; TexasRed fluor: -1%; Tau fibril FP: 13µM*; TRb SRC2 PPI: 7%; Tau fluor cs: inconclusive

What do the screens show for `O=C(NC1CCCCCC1)C1CCN(C(=O)N2CCOc3ccc(Cl)cc32)CC1`?
Tau ThT inhib: 22µM*; TexasRed fluor: 4%; Tau fibril FP: inconclusive; TRb SRC2 PPI: 1%; Tau fluor cs: inconclusive

How did C/C(=N\Nc1nc(-c2ccc(C)cc2)nc2ccccc12)c1ccc([N+](=O)[O-])cc1 do in these assays?
RGS12 GoLoco inh: -1%; Tau ThT inhib: -5%; TexasRed fluor: 1%; Tau fibril FP: 1%; TRb SRC2 PPI: 2%; Tau fluor cs: -8%

Results for S=C(c1ccc(-c2ccc(Cl)cc2)o1)N1CCCCC1 ?
RGS12 GoLoco inh: -7%; Tau ThT inhib: inconclusive; TexasRed fluor: -3%; Tau fibril FP: -3%; TRb SRC2 PPI: -5%; Tau fluor cs: -15%

How did O=C1Nc2ccc(F)cc2C12Nc1ccccc1-c1nnc(SCc3ccccc3Cl)nc1O2 (stereo unspecified) do in these assays?
RGS12 GoLoco inh: 88%; Tau ThT inhib: 28µM*; TexasRed fluor: 0%; Tau fibril FP: inconclusive; TRb SRC2 PPI: 6%; Tau fluor cs: inconclusive

What do the screens show for `CC(C)=CCC[C@@H](C)[C@H]1CC[C@@]2(C)C3=C(CC[C@]12C)[C@@]1(C)CC[C@H](O)C(C)(C)[C@@H]1CC3`?
TexasRed fluor: 2%[201 µM]; TRb SRC2 PPI: -3%[201 µM]

Results for CCOC(=O)C1=C(C)N(c2ccc(OCC)cc2)C(=O)/C1=C\c1ccco1 ?
RGS12 GoLoco inh: 14%; Tau ThT inhib: 14µM*; TexasRed fluor: -1%; Tau fibril FP: inconclusive; TRb SRC2 PPI: 0%; Tau fluor cs: -22%

What do the screens show for `COC(=O)c1c(C)nc(C)c(C(=O)OC)c1-c1ccccc1[N+](=O)[O-]`?
TexasRed fluor: -3%; TRb SRC2 PPI: -5%

What do the screens show for `O=C(CSc1ccc(-c2ccccn2)nn1)N1CCCCC1`?
RGS12 GoLoco inh: 3%; Tau ThT inhib: -8%; TexasRed fluor: -1%; Tau fibril FP: -3%; TRb SRC2 PPI: -2%; Tau fluor cs: -6%

How did CCC(C(=O)O)N1C(=O)/C(=C/C(C)=C/c2ccccc2)SC1=S (stereo unspecified) do in these assays?
RGS12 GoLoco inh: 188%; Tau ThT inhib: 18µM*; TexasRed fluor: -2%; Tau fibril FP: -12%; TRb SRC2 PPI: -5%; Tau fluor cs: -22%

What do the screens show for `Cc1[nH]c(N=Nc2ccccc2)nc1N=Nc1ccccc1`?
RGS12 GoLoco inh: 10%; Tau ThT inhib: 3.5µM*; TexasRed fluor: -4%; Tau fibril FP: -1%; TRb SRC2 PPI: 2%; Tau fluor cs: inconclusive

What do the screens show for `COC(=O)C1=C(C)N(Cc2ccc(C)cc2)C(=O)/C1=C\c1cc(OC)c(OC)c(OC)c1`?
RGS12 GoLoco inh: -2%; Tau ThT inhib: inconclusive; TexasRed fluor: -2%; Tau fibril FP: -8%; TRb SRC2 PPI: 8%; Tau fluor cs: -16%

How did C/C=C\C1=C(CO)C(=O)C2O[C@]2(CC=C(C)C)C1=O (stereo partly specified) do in these assays?
Tau ThT inhib: inconclusive; TexasRed fluor: -2%[11.2 µM]; Tau fibril FP: inconclusive; TRb SRC2 PPI: -1%[11.2 µM]; Tau fluor cs: -14%[11.6 µM]

What do the screens show for `O=[N+]([O-])c1ccc(NC(=S)NCCc2ccc(F)cc2)cc1`?
RGS12 GoLoco inh: -4%; Tau ThT inhib: inconclusive; TexasRed fluor: 4%; Tau fibril FP: inconclusive; TRb SRC2 PPI: 4%; Tau fluor cs: 14µM*[quencher]
